Drawing on PubChem BioAssay (NCI), this text covers growth for seven compounds.

Each structure is given as a SMILES string. Several values for one entry are separate records, joined by “and”; a condition that tells them apart may be missing. Identical values can stand only once. The panel holds about 83,000 compounds, 20% with a hit somewhere; the sample as a whole holds those more often.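 The endpoint reported here, percent growth, reads 100 for growth as untreated, 0 for no net growth and -100 for all cells dead.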 Unmarked numbers belong to inactive results. Activity calls are given as the source filed them. How the source made its calls: active means growth percent below 10; inactive means the rest.

Test systems include NCI-H23 lung; NCI-H226 lung; NCI-H322M lung; HOP-62 NSCLC; NCI-H460 lung; HOP-92 NSCLC; NCI-H522 lung; A549/ATCC NSCLC; 786-0 renal; COLO 205 colon; DU-145 prostate; K-562 leukemia; MALME-3M melanoma; MDA-MB-231 breast; RXF 393 renal; SF-268 CNS; SF-295 CNS; SF-539 CNS; UACC-257 melanoma; M14 melanoma.
Common to all, as to test: NCI-60 one-dose screen, 48 h (100 = growth as untreated, 0 = no growth, -100 = all killed)
Conditions in all cases: 10 µM unless noted

In the case of `O=C(Cc1ccc(F)cc1)c1ccccc1`, the growth in the test with NCI-H23 lung is 103%; with NCI-H226 lung, 110%; in the test with NCI-H322M lung it was 99%; with HOP-62 NSCLC, 109%; with NCI-H460 lung, 108%; in the test on HOP-92 NSCLC, 89.7%. Further, the growth was 101% in the test on NCI-H522 lung; 102% in the test on A549/ATCC NSCLC; 97.6% in the test on 786-0 renal; 134% in the test on COLO 205 colon; 127% with DU-145 prostate; 100% with K-562 leukemia. In addition, the growth with MALME-3M melanoma is 107%; in the test with MDA-MB-231 breast it was 111%; in the test with RXF 393 renal, 118%; in the test with SF-268 CNS, 113%; with SF-295 CNS, 117%; in the test with SF-539 CNS, 113%. Besides, the growth with UACC-257 melanoma was 114%; in the test on M14 melanoma, 105%.

Consider `CCOC(=O)C(=CCC(C)C)C(=O)OCC`, for which the growth is 93.1% in the test on NCI-H23 lung; 93.4% with NCI-H226 lung; 104% with NCI-H322M lung; 89% in the test on HOP-62 NSCLC; 106% with NCI-H460 lung; 89.3% in the test with HOP-92 NSCLC. In addition, the growth with NCI-H522 lung was 104%; in the test with A549/ATCC NSCLC, 104%; with 786-0 renal, 95.9%; in the test on COLO 205 colon, 116%; in the test with DU-145 prostate, 99.3%; with K-562 leukemia, 125%. For the same compound, the growth in the test with MALME-3M melanoma was 120%; in the test with MDA-MB-231 breast, 99.6%; in the test on RXF 393 renal, 113%; with SF-268 CNS, 94.9%; with SF-295 CNS it was 120%; in the test on SF-539 CNS it was 95.7%. Also, the growth in the test with UACC-257 melanoma was 110%; in the test with M14 melanoma it was 95.7%.

On to `CCCCC1=C(Br)C(=O)c2nc(C)ccc2C1=O`, for which the growth with NCI-H23 lung is 92.8%; in the test on NCI-H226 lung it was 91.2%; with NCI-H322M lung, 88.8%; with HOP-62 NSCLC, 89.9%; with NCI-H460 lung it was 98.8%; in the test with HOP-92 NSCLC, -8.03% (active). The growth in the test with NCI-H522 lung is 62.5%; in the test with A549/ATCC NSCLC it was 92%; in the test with 786-0 renal, 95.2%; with COLO 205 colon, 37.1%; with DU-145 prostate it was 101%; in the test on K-562 leukemia, 34%. The growth in the test on MALME-3M melanoma was 83.6%; with MDA-MB-231 breast it was 80.9%; in the test with RXF 393 renal it was 90.4%; in the test with SF-268 CNS it was 92.8%; in the test on SF-295 CNS, 103%; in the test with SF-539 CNS it was 92.6%. In addition, the growth in the test on UACC-257 melanoma was 94%; with M14 melanoma, 96%.

Regarding `CCOc1nc(-c2ccccc2)cc2c(O)c(C(=O)N/N=C/c3ccc(N(C)C)cc3)[nH]c(=O)c12`, the growth in the test with NCI-H23 lung was 107%; in the test with NCI-H226 lung, 97.1%; in the test with NCI-H322M lung, 113%; in the test on HOP-62 NSCLC, 65.2%; in the test on NCI-H460 lung, 106%; in the test on HOP-92 NSCLC it was 99.9%. The growth in the test on NCI-H522 lung is 80.4%; in the test with A549/ATCC NSCLC, 107%; in the test on 786-0 renal it was 112%; in the test on COLO 205 colon, 229%; with DU-145 prostate it was 120%; in the test with K-562 leukemia, 105%. Besides, the growth was 135% with MALME-3M melanoma; 98.8% in the test with MDA-MB-231 breast; 123% in the test with RXF 393 renal; 104% in the test with SF-268 CNS; 111% in the test with SF-295 CNS; 99.7% in the test with SF-539 CNS. Moreover, the values for the growth in the test with UACC-257 melanoma and in the test with M14 melanoma were 125% and 119%, respectively.

With `C=C(c1ccc(C(=O)O)cc1)c1cc2c(cc1C)C(C)(C)CCC2(C)C`, the growth is 81.7% and 81.9% in the test with NCI-H23 lung; 76% and 86.3% in the test on NCI-H226 lung; 72% in the test on NCI-H322M lung; 79.7% and 67.3% with HOP-62 NSCLC; 83.4% and 79% with NCI-H460 lung; 68.4% in the test on HOP-92 NSCLC. Besides, the growth with NCI-H522 lung was 52.4% and 61.4%; in the test on A549/ATCC NSCLC, 52.1% and 31.2%; with 786-0 renal it was 79.1% and 80.1%; in the test with COLO 205 colon, 135% and 118%; in the test on DU-145 prostate, 94.4% and 92.3%; in the test on K-562 leukemia, 53.4% and 58.5%. For the same compound, the growth with MALME-3M melanoma was 64.9%; in the test on MDA-MB-231 breast, 69.6% and 68.2%; with RXF 393 renal, 94.9% and 105%; with SF-268 CNS, 90.2% and 75.4%; in the test with SF-295 CNS it was 38.5% and 48.8%; with SF-539 CNS, 82.1% and 80.5%. Further, the growth in the test on UACC-257 melanoma is 94.9% and 90.3%; with M14 melanoma, 87% and 75.5%.

As to `Cc1ccc(NC(=O)c2sc3nc(C)c(C(=O)c4ccccc4)cc3c2N)cc1`, the growth with NCI-H23 lung is 96.2%; in the test on NCI-H226 lung, 99.9%; with NCI-H322M lung, 92.2%; in the test with HOP-62 NSCLC, 90.7%; in the test with NCI-H460 lung it was 65.7%; in the test on HOP-92 NSCLC it was 80%. Besides, the growth is 88.2% in the test with NCI-H522 lung; 44.1% in the test with A549/ATCC NSCLC; 91.9% in the test with 786-0 renal; 98.5% in the test on COLO 205 colon; 95.4% in the test with DU-145 prostate; 55.7% in the test on K-562 leukemia. Moreover, the growth in the test with MALME-3M melanoma is 87.6%; with MDA-MB-231 breast it was 92%; in the test on RXF 393 renal it was 98.8%; in the test on SF-268 CNS it was 91.1%; in the test on SF-295 CNS, 73.1%; with SF-539 CNS it was 94.8%. The figures for the growth in the test on UACC-257 melanoma and with M14 melanoma were 94.9% and 82.7%, respectively.

`Cc1ccc(S(=O)(=O)OC[C@@]2(C)CC[C@]3(C)CC[C@]4(C)C(=C3C2)C=C[C@@H]2[C@@]3(C)CCCNC(C)(C)[C@@H]3CC[C@]24C)cc1`: the growth in the test on NCI-H23 lung was 59.2%; in the test on NCI-H226 lung, 66.8%; in the test with NCI-H322M lung it was 26.9%; in the test on HOP-62 NSCLC it was 53.7%; in the test on NCI-H460 lung, -65.4% (active); in the test on HOP-92 NSCLC, 28.6%. Further, the growth is -47.1% (active) in the test on NCI-H522 lung; -38.2% (active) in the test on A549/ATCC NSCLC; -90.7% (active) with 786-0 renal; -78% (active) with COLO 205 colon; -1.23% (active) with DU-145 prostate; -28.1% (active) with K-562 leukemia. Also, the growth in the test with MALME-3M melanoma was 15.1%; in the test with MDA-MB-231 breast it was -43.7% (active); in the test with RXF 393 renal it was -7.17% (active); with SF-268 CNS, 74.7%; in the test with SF-295 CNS, 102%; in the test with SF-539 CNS it was 1.1% (active). Moreover, the growth in the test on UACC-257 melanoma was 61.9%; in the test on M14 melanoma, -64.9% (active).
